Experimental data taken from paper PMC9574860, “Chemical Toolkit for PARK7: Potent, Selective, and High-Throughput” (Journal of Medicinal Chemistry, 2022).
The campaign covered roughly 7,900 compounds. About 400 (5.1%) showed an effect of 50% or more. This is one part of a sample in which strong results are shown more often than they occur.

biological target: Parkinson's disease protein 7 (PARK7/DJ1) (human, UniProt Q99497); experiment: primary screen, percent inhibition; read as competition with a fluorescent probe by fluorescence polarization; higher = more effect of the substance; conditions: 100 µM
Experimental: The screen was conducted using the conditions as described above in 1536-well plates (Corning 3724) with a reaction volume of 8 μL per well. The compound library containing 7887 covalent fragments was purchased at Enamine Ltd. and received as 100 mM DMSO stocks in 384 well LDV Echo plates (Labcyte LP-0200). Stock solutions of 0.26 μM PARK7 and 80 nM JYQ-107 were prepared. Using a Labcyte Echo550 acoustic dispenser, 8 nL of the DMSO stock solution of the library compounds was transferred from the source plates into the empty 1536-well screening plates to obtain a 100 μM final compound concentration. Next, PARK7 (6 μL, final concentration 0.2 μM) was dispensed using a Biotek MultiflowFX liquid dispenser and incubated for 2 h, followed by dispensing the probe JYQ-107 (2 μL, final concentration 20 nM). After 2 h incubation, the FP signal was recorded on a BMG Labtech PHERAstar plate reader (λex/em 480/520 nm). The relative loss of FP signal compared with reference controls was used to calculate the remaining enzyme activity.

Sequence of Parkinson's disease protein 7 (PARK7/DJ1) (Q99497 whole entry, looked up, the tested form may be a part): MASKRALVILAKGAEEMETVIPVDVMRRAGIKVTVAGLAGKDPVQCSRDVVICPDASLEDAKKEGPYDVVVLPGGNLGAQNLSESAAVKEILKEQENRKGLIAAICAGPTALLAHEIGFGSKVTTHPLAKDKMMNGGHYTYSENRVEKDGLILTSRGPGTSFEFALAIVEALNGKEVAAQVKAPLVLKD

| SMILES | Inhibition % |
| --- | --- |
| CN(C)S(=O)(=O)c1ccc(NC(=O)CCl)cc1 | 84.2% |
| CCOC(=O)C1CCCN(C(=O)CCl)C1 (stereo not shown) | 74.4% |
| CCc1ccc(NC(=O)CCl)cc1 | 99.1% |
| O=C(CCl)Nc1ccon1 | 14.8% |
| O=C(c1ccccc1)N1CCCC(S(=O)(=O)F)C1 (stereo not shown) | 32.4% |
| CNC(=O)CNS(=O)(=O)C=Cc1ccc(Cl)cc1 | 0.98% |
| COCc1ncsc1C(=O)Nc1cccc(S(=O)(=O)F)c1 | 8.52% |
| NC(=O)CCN(C(=O)CCl)c1ccc(F)cc1 | 37.5% |
| CC(c1ccccc1)N(C)C(=O)CCl (stereo not shown) | 98.5% |
| Cc1csc(NS(=O)(=O)c2cccc(S(=O)(=O)F)c2)n1 | 83.9% |
| O=C(Cn1ncc2ccccc21)Nc1cccc(S(=O)(=O)F)c1 | 94.6% |
| Cc1ccc(C(=O)CCl)cc1 | 32.3% |
| CC(C)c1ccc(C(C)NC(=O)CCl)cc1 (stereo not shown) | 6.77% |
| O=C(CCl)Nc1ccc(S(=O)(=O)N2CCCCC2)cc1 | 92.7% |
| O=C1CC(Cc2ccccc2)N1 (stereo not shown) | 3.33% |
| COc1ccc(N(CC(F)(F)F)C(=O)CCl)cc1 | 36.5% |
| Cn1ncc(C(=O)CCl)n1 | 95.3% |
| C=CC(=O)NCCc1nnc2n1CCCCC2 | 8.54% |
| CC(NC(=O)Cn1cnc(C#N)n1)c1ccc(F)cc1 (stereo not shown) | 4.98% |
| N#Cc1ccc2c(n1)CCCC2 | 7.43% |
| COc1ccc(-c2ccncc2)cc1B(O)O | 6.7% |
| Cc1cc(C(=O)CCl)c(C)n1CC1CCCO1 (stereo not shown) | 3.43% |
| CC(C)c1ccc(NC(=O)Cn2cnc(C#N)n2)cc1 | 22.6% |
| O=c1c2ccsc2ncn1CCS(=O)(=O)F | 19.7% |
| C=CC(=O)NCC1(C)OCCc2sccc21 (stereo not shown) | 16.4% |
| O=C(c1ccccc1)N1CCC(CCl)C1 (stereo not shown) | 2.86% |

| SMILES | Inhibition % |
| --- | --- |
| CCCN1CCN(c2oc(-c3ccco3)nc2C#N)CC1 | 9.64% |
| N#Cc1c(-c2ccccc2)nc(S)[nH]c1=O | 13.2% |
| Cc1ccc(NC(=O)CCl)cc1S(N)(=O)=O | 17.6% |
| C=CC(=O)N1CCC[C@H]1C(=O)NC | 4.18% |
| Cl.Nc1cccc2cc(S(=O)(=O)F)ccc12 | 65.6% |
| CC1(C)OB(c2ccc(N)nc2)OC1(C)C | 9.29% |
| O=C(CCl)C1CCC(F)(F)CC1 | 96.8% |
| CN(Cc1nc2ccccc2[nH]1)S(=O)(=O)C1=CCCCC1 | 8.82% |
| O=S(=O)(F)CCSc1nnc2sc3ccccc3n12 | 7.67% |
| C=CCOc1ccc(Cl)c(C#N)n1 | 4.33% |
| CC(C)Cc1nc(C#N)c(NCc2ccncc2)o1 | 6.94% |
| c1csc(COCC2CO2)c1 (stereo not shown) | 0.211% |
| Cc1n[nH]c(S)nc1=O | 2.15% |
| CN(C(=O)CCl)C1CCS(=O)(=O)C1 (stereo not shown) | 8.14% |
| N#Cc1c(N)nc2n1CCS2 | 4.18% |
| CNC(=O)Oc1cccc(N)c1 | 20.5% |
| Cc1ccc(-n2cnc(Cl)c2C#N)cc1 | 6.79% |
| O=C(O)c1ccc(CS)c(F)c1 | 82.7% |
| O=C1OCCC1N1CCN(C(=O)c2cccs2)CC1 (stereo not shown) | 9.27% |
| CN(CC(=O)Nc1ccc(Cl)cc1)C(=O)CCl | 75.9% |
| C=CC(=O)NC1CCc2nnc(CC)n2C1 (stereo not shown) | 7.66% |
| O=C(CCl)NCc1cccc(Oc2ccccc2)c1 | 22.5% |
| CCN(C(=O)Cn1c(S)nc2ccccc2c1=O)C1CC1 | 0.694% |
| Cc1ccccc1CC(=O)NNC(=O)CCl | 24% |
| Sc1ncccc1Cl | 2.79% |
| CC1(C)OB(c2ccc(C(F)C(F)(F)F)cc2)OC1(C)C (stereo not shown) | 3.09% |

| SMILES | Inhibition % |
| --- | --- |
| C=CC(=O)N1CCCC(c2ccc(F)c(F)c2)C1 (stereo not shown) | 9.29% |
| Cc1nc(-c2ccco2)nc(S)c1C(=O)O | 1.46% |
| O=C(C1CCOCC1)N1CCCC(S(=O)(=O)F)C1 (stereo not shown) | 8.98% |
| Cc1ccc(S(=O)(=O)F)cc1C(=O)O | 87.9% |
| O=c1[nH]c(Cc2ccncc2)no1 | 6.48% |
| CCNS(=O)(=O)c1ccc(B2OC(C)(C)C(C)(C)O2)c(C)c1 | 5.32% |
| Cc1oc(C(=O)O)cc1C(=O)CCl | 92.2% |
| C=CC(=O)NC1CC(C(C)(C)C)C1 (stereo not shown) | 14% |
| C=CC(=O)N1C[C@]2(C)COC[C@]2(C)C1 | 9.62% |
| N#Cc1ccccc1OS(=O)(=O)c1nccs1 | 25.6% |
| C=CC(=O)N1CCC(CNC(C)=O)CC1 | 25% |
| O=C(C1CCOCC1)N1CCC(S(=O)(=O)F)CC1 | 30.7% |
| O=C(CCl)c1c[nH]c2ccccc12 | 37.9% |
| CC1CC(N2CCCCC2Cn2cncn2)C(=O)O1 (stereo not shown) | 1.57% |
| COC(=O)c1ccc(Oc2ccc(C#N)nc2)cc1 | 6.29% |
| O=C(C1CCOCC1)N1CCCC(CS(=O)(=O)F)C1 (stereo not shown) | 55.9% |
| CC1(C)OB(c2ccc(C3CCC(=O)N3)cc2)OC1(C)C (stereo not shown) | 6.79% |
| C=CC(=O)N1CCCc2c1nc[nH]c2=O | 20.2% |
| C=CC(=O)NCCCC(=O)N1CCc2sccc2C1 | 10.7% |
| Cc1csc(NC(=O)CS)n1 | 71.5% |
| C=CC(=O)N1CCN(C)c2cc(F)ccc21 | 14.6% |
| C=CC(=O)N1CCOCC1c1nnc(C(C)C)o1 (stereo not shown) | 10% |
| O=C(CCl)N1CCN(c2ncccn2)CC1 | 91.6% |
| O=C(CCl)N(Cc1ccccc1)c1ccccc1 | 10.7% |
| C=CC(=O)NC1CCCN(c2ncccn2)C1 (stereo not shown) | 4.88% |
| C=CC(=O)N1CCN(CC(C)C)C(=O)C1C (stereo not shown) | 0.151% |

| SMILES | Inhibition % |
| --- | --- |
| C=CC(=O)N1CCOCC2(CC2)C1 | 33.9% |
| O=C1CCN1c1ccccc1 | 5.28% |
| Sc1nnnc2ccccc12 | 3.52% |
| COC(=O)C1CC(S(=O)(=O)F)CN1C(=O)c1cccs1 (stereo not shown) | 11% |
| Cl.O=S(=O)(F)CC1CCCNC1 (stereo not shown) | 7.49% |
| O=S(=O)(C=Cc1ccccc1)Nc1ccc(F)c(F)c1 | 1.18% |
| C#CCN(c1cnc(C#N)cn1)C1CCCC1 | 1.73% |
| NC(=O)c1cc(-c2ccccc2)sc1NC(=O)CCl | 79.3% |
| O=C(CCl)NC(=O)OCc1ccccc1 | 33.1% |
| C=CC(=O)N(C)CC1COc2ccccc2O1 (stereo not shown) | 3.26% |
| O=C(CCCl)Nc1ccc2c(c1)OCCO2 | 7.65% |
| CC1(NC(=O)CCl)CCS(=O)(=O)C1 (stereo not shown) | 2.17% |
| Cc1noc(C2CCN(Cc3cc(C#N)n(C)c3)C2)n1 (stereo not shown) | 6.79% |
| O=C(CC1SC(=O)NC1=O)Nc1ccc(Cl)cc1 (stereo not shown) | 95.7% |
| CC1CCCN(C(=O)C=Cc2cnc3ccccc3n2)C1 (stereo not shown) | 9.42% |
| Cc1ncsc1C=C(C#N)C(=O)NCCc1ccccc1 | 6.72% |
| Cc1cc(C(=O)Cn2cnc(C#N)n2)c(C)n1C | 18.2% |
| O=C(CCCl)Nc1cccc(Cl)c1 | -0.704% |
| N#Cc1nc(-c2ccc(Cl)c(Cl)c2)oc1N | 5.93% |
| C=CC(=O)Nc1ccc2c(c1)CCCC(=O)N2 | 4.19% |
| NS(=O)(=O)c1cccc(S(=O)(=O)F)c1 | 94.3% |
| C=CC(=O)N1CCCCC1c1noc(C)n1 (stereo not shown) | 3.88% |
| Fc1ccc(C2CO2)nc1 (stereo not shown) | 4.53% |
| C=CC(=O)NC1CC(NC(=O)C2CCC2)C1 (stereo not shown) | 7.98% |
| Cc1sc(NC(=O)CCl)c(C#N)c1C | 9.37% |
| O=C(CCl)Nc1ccc2[nH]c(C(F)(F)F)nc2c1 | 45% |

| SMILES | Inhibition % |
| --- | --- |
| C=CC(=O)Nc1cc(C(F)(F)F)n[nH]1 | 9.56% |
| C=CC(=O)NCC1CCCOC1c1ccc(C)cc1 (stereo not shown) | 9.55% |
| NS(=O)(=O)c1cccc(NC(=O)Oc2ccccc2)c1 | 4.87% |
| O=C1OCCC1Sc1ncnc2ccccc12 (stereo not shown) | 54.5% |
| Cl.O=C(CCl)N1CCN(c2cccc(Cl)c2)CC1 | 44.3% |
| NC(=O)C1CCCCN1C(=O)CCl (stereo not shown) | 12.3% |
| COc1ccccc1CS | 1.46% |
| COc1cc(OC)c(OC)cc1CS | 63.9% |
| Nc1cc(N)nc(S)n1 | 6.46% |
| Cc1cc(C=C(C#N)C(N)=O)c(C)n1C1CC1 | 2.13% |
| CN(C)C(=O)c1ccc(CNC(=O)CCl)cc1 | 2.36% |
| N#CC(=Cc1ccccc1)C(=O)O | 0.493% |
| C=CC(=O)N1C[C@H](CC)CC[C@H]1C (racemic) | 10.5% |
| COc1ccc(NCCS(=O)(=O)F)cc1.Cl | 44.4% |
| O=S(=O)(F)c1ccc(Cl)c(S(=O)(=O)F)c1 | -3.28% |
| CC(C)CN(C1CC1)S(=O)(=O)C=Cc1ccccc1 | 13.3% |
| CN(c1cnn(C)c1)S(=O)(=O)c1ccccc1S(=O)(=O)F | 98.1% |
| O=C(CCl)N1CCCCCC1 | 14.9% |
| C=CC(=O)Nc1cnn2ccccc12 | 97% |
| O=C(CCl)N1CCC(C(=O)N2CCCCCC2)CC1 | 15.1% |
| O=C(O)c1ccc(C2OCCO2)cc1 | 7.82% |
| COC(=O)Cc1csc(NC(=O)CCl)n1 | 20.2% |
| C=CC(=O)Nc1ccc2c(c1)OCCCO2 | 3.17% |
